Assay results: PubChem BioAssay (Tox21)
Inconclusive results are not listed. The source made the active and inactive calls. Calls follow the shape of the dose curve; as a rule, active = well fitted cell-killing curve with a large enough effect in the repeat runs; inconclusive = weak or mixed curves, or effect the other way; inactive = flat fitted curve, though single readings scatter.

Experiment: qHTS assay to identify small molecule antagonists of the retinoid acid receptor (RAR) signaling pathway - cell viability counter screen (AID 1159551); also: nearly all actives have a fitted effect of over 35% in size
Settings: C3RL4 cells viability, ATP luminescence (CellTiter-Glo), 6 h; series mostly up to 92.4 µM
Source text: U.S. Tox21 Program National Center for Advancing Translational Sciences [NCATS] NIH Chemical Genomics Center [NCGC] U.S. Environmental Protection Agency [EPA] National Institutes of Environmental Health Sciences [NIEHS] National Toxicology Program [NTP] U.S. Food and Drug Administration [FDA] Tox21 Assay Overview: All-trans Retinoic acid (atRA) is the potent natural metabolite of retinol and plays an important role in normal embryonic development and maintenance of cellular phenotype in adult animals. atRA is the activating ligand for the retinoic acid receptors (RARs) which form heterodimers with retinoid X receptors (RXRs) on the retinoic acid response element (RARE). Through activation of the RAR/RXRs nuclear receptors, atRA regulates the transcription of a large number of protein-coding genes and regulatory RNAs. Intracellular levels of atRA are controlled by the retinol signaling pathway (RSP) that regulates the biosynthesis and catabolism of atRA to maintain physiological levels. Chemicals that interfere with the RSP can cause abnormal intracellular levels of atRA and therefore are potential developmental toxicants. To assess compounds for the potential adverse effect on embryonic development through interfering with retinol signaling, a cell-based RARE luciferase reporter gene assay was used. C3RL4 cell line (OARSA/CFSAN/FDA, Laurel, MD) was used to screen Tox21 10K compound library for identifying inhibitors of the RSP. Also cytotoxicity was assessed by determining the viability of cells based on the quantitation of ATP.
Tox21 Assay Protocol Summary: C3RL4 cells were seeded at 1,000/well in 4 uL of assay medium into white solid 1,536-well tissue culture plates (Greiner Bio-One North America Inc. Monroe, NC) using a Multidrop Combi (Thermo Scientific, Waltham, MA) dispenser. After incubation at 37 C and 5% CO2 for an overnight, 23 nL of compounds dissolved in DMSO, positive control or DMSO only were transferred by a Pintool station (Kalypsys, San Diego, CA). One ul of 1 uM (final concentration) of Retinol was added right after the compound addition by using a Flying Reagent Dispenser (FRD) (Aurora Discovery, San Diego, CA). After 6 hr incubation at 37 C and 5% CO2, 5 uL of CellTiter-Glo reagent (Promega Corporation, Madison, WI) was added to each assay plate using an FRD. Luminescence was quantified on a ViewLux plate reader (PerkinElmer, Waltham, MA) after 30 min incubation at room temperature.

Compound | outcome
C=CCCCCCCCCC(=O)O | inactive
Cc1ccc(S(=O)(=O)N=C=O)cc1 | inactive
C[C@]12CC[C@@H]3c4ccc(O)cc4CC[C@H]3[C@@H]1C[C@@H](O)[C@@H]2O | inactive
CC(=O)OCCOC(C)=O | inactive
CCCCCCCCCCCC(=O)OC | inactive
CC(C)OC(=O)COc1ccc(Cl)cc1Cl | inactive
CC(C)CC(=O)CC(C)CC(C)C (stereo not given) | inactive
COCCOC(=O)c1ccccc1C(=O)OCCOC | inactive
CCNc1ccccc1 | inactive
CCCCCCCC=O | inactive
O=C(O)/C=C/C(=O)O | inactive
CC(=O)CC(C)(C)O | inactive
CN(C)c1ccc(O)c2c1C[C@H]1C[C@H]3[C@H](N(C)C)C(=O)C(C(N)=O)=C(O)[C@@]3(O)C(=O)C1=C2O | inactive
C=C(C)C(=O)OCC(C)C | inactive
CC(=O)OC1CC(C)OC(C)O1 (stereo not given) | inactive
CCOCC(=O)O | inactive
CCCOC(=O)c1ccccc1 | inactive
CC(C)OP(=O)(CP(=O)(OC(C)C)OC(C)C)OC(C)C | inactive
CC(O)CC(C)(C)O (stereo not given) | inactive
CC(=O)c1ccc(O)cc1 | inactive

Compound | outcome
CCO[Si](CCCN)(OCC)OCC | inactive
OC1C(O)C(O)C(O)C(O)C1O (stereo not given) | inactive
CC1(C)S[C@@H]2[C@H](NC(=O)COc3ccccc3)C(=O)N2[C@H]1C(=O)O | inactive
O=[N+]([O-])c1ccc2nc[nH]c2c1 | inactive
CC(C)CCCCCCCOC(=O)CCCCC(=O)OCCCCCCCC(C)C | inactive
N#Cc1ccccc1 | inactive
COc1ccc(OC)cc1 | inactive
OCc1cccc(Oc2ccccc2)c1 | inactive
CC(C)(C#N)c1cc(Cn2cncn2)cc(C(C)(C)C#N)c1 | inactive
CNC(=O)Oc1ccc2c(c1)[C@]1(C)CCN(C)[C@@H]1N2C | inactive
CCOCCOCCOCCO | inactive
CCCCCCO | inactive
C=C(C)[C@H]1CC=C(C)C(=O)C1 | inactive
CN/C(=C\[N+](=O)[O-])NCCSCc1csc(CN(C)C)n1 | inactive
O=C(O)c1ccccc1C(=O)O | inactive
Nc1nc(N)nc(-c2ccccc2)n1 | inactive
C=C(C)CNCC | inactive
CC1(C)CC(N)CC(C)(CN)C1 (stereo not given) | inactive
CC(C)c1cccc(C(C)C)c1 | inactive
O=C(O)c1ccc(C(=O)O)c(C(=O)O)c1 | inactive
